D1 potentiator: Potentiators of Human D1 Dopamine Receptor: qHTS. 0.036% of 360,000 active. potentiation, % at 10 µM. D(1A) dopamine receptor (Homo sapiens), P21728. HEK293 TREx D1 cells, calcium flux, dopamine EC20 potentiation; in the data active means potentiation above about 30%; further: 0% is about no effect
DRD3 antagonist: qHTS of D3 Dopamine Receptor Antagonist: qHTS. D(3) dopamine receptor (Homo sapiens), P35462. D3R cells, DiscoveRx beta-arrestin luminescence, antagonist mode; hits give low values. max response, negative = inhibition, %. 2.5% of 360,000 active. AID 652054, 2013; in the data active means max response below about -50%; inconclusive means no clear call, values can overlap the other calls; further: on the % scale 0 is the no-effect control and ±100 the full control effect
Target sequence (P35462 whole entry, looked up): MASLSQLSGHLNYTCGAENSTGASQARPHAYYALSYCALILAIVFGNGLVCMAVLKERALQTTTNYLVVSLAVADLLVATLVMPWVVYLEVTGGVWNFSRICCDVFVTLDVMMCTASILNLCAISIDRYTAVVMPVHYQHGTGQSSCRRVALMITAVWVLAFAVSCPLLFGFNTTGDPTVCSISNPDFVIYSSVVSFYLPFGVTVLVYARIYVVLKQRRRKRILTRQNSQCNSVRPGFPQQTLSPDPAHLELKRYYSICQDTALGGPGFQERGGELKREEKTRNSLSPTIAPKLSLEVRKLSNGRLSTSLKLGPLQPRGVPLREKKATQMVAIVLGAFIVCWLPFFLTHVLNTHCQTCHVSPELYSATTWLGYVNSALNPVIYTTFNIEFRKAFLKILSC
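Cells plated overnight at 1500 cells/well, then exposed to library compounds with dopamine controls for 90 minutes at 37 degrees C. DiscoveRx reagent added for 30–60 minutes at room temperature; luminescence read, quantitative HTS format.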
D1 antag: Antagonist of Human D 1 Dopamine Receptor: qHTS; HEK293 TREx D1 cells, calcium flux, dopamine EC80; hits give low values; activity change, negative = inhibition, % at 10 µM; D(1A) dopamine receptor (Homo sapiens), P21728; 3.2% of 360,000 active; in the data active means activity change below about -30%; further: on the % scale 0 is the no-effect control and ±100 the full control effect
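Antagonism measured as reduced calcium response to an EC80 dopamine addition following 180 s compound pre-read; cells were inducible HEK293 Trex D1 plated overnight at 30 C, read kinetically at 1 cycle/sec.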
DRD3 agonist: qHTS of D3 Dopamine Receptor Agonist: qHTS; 0.58% of 410,000 active; D3R DiscoveRx beta-arrestin cells, luminescence, 90 min; max activation, %; AID 652048, 2013; in the data active means max activation above about 30%; further: 0% is about no effect
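Agonist-mode cell screen: cells plated at 1500/well and incubated overnight at 37 °C, then exposed to library compounds for 90 min at 37 °C. Detection reagent was added for 30–60 min at room temperature, and luminescence was read.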
BCR signal inh: qHTS Assay to Find Inhibitors of Chronic Active B-Cell Receptor Signaling. Potency, µM (doses to about 46.1 µM), inactives show top-dose activity change, negative = inhibition, usual class: inhibitors. ABC-DLBCL IkBa-CBG/CBR reporter, luminescence ratio, 4 h. 0.05% of 340,000 active. AID 493014, 2011; active means well fitted inhibition curve with a large enough effect in the signal ratio, with a control signal flat, not every such curve was filed as active; inconclusive means small, poorly fitted or top-dose-only effect, or effect the other way, or a change in a side signal; the % refers to the signal ratio;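 further: potency means the concentration at half of the fitted maximal effect; plate controls were basal doxycycline-induced cells for no effect and cells given 10 µM MG132 for full effect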
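TMD8 human ABC-DLBCL cells with doxycycline-inducible IκBα–green luciferase fusion and unfused red luciferase, in 0.5% FBS medium; compounds up to 46 uM, 4 h at 37C. Green/red luminescence ratio, filter-overlap corrected, fitted to concentration-response curves.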
D1 ag: Allosteric Agonists of the Human D1 Dopamine Receptor: qHTS; D(1A) dopamine receptor (Homo sapiens), P21728; HEK293 T-REx D1 cells, calcium flux, agonist mode; activation, % at 2 µM; 1% of 360,000 active; in the data active means activation above about 30%; further: 0% is about no effect
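Agonism was scored from calcium flux recorded over 180 s (1 read/s) after pintool compound addition, following a 10-cycle baseline. Cells were inducible force-coupled HEK293 TREx D1, plated overnight at 30 C and loaded with no-wash calcium dye.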
Starred values were filed as active, the others as inactive; ? = inconclusive; · = no result given; ! = not confirmed by another sample. Rows were chosen to be rich in hits. Some 6% of all compounds tested hit in one or more screens of this group.

SMILES	D1 potentiator	DRD3 antagonist	D1 antag	DRD3 agonist	BCR signal inh	D1 ag
N=C1SCC(=O)N1Cc1ccccc1	-4	5	-31*	3	1%	3
C[C@@H](Cc1ccccc1)NCCC(c1ccccc1)c1ccccc1	·	·	·	-14	·	·
O=C1C(I)=CC(=C(c2cc(I)c(O)c(I)c2)c2ccccc2C(=O)O)C=C1I	·	·	·	14	·	·
CCc1cc2c(N3CCN(C)CC3)ncnc2s1	-8	?	16	-1	?	1
O=S1(=O)N(CCN2CC=C(c3c[nH]c4cc(F)ccc34)CC2)c2cccc3c2N1CCC3	-8	-101*	-41*	-92	?	1
CC(=O)Nc1ccc2nc(NC(=O)c3ccc([N+](=O)[O-])o3)sc2c1	-6	-3	-3	-5	?	-2
O=C(Cc1ccccc1)N1CCN(Cc2ccc(Cl)cc2)CC1	·	2	·	-11	·	·
OC[C@@H](O)[C@H]1O[C@@H]2O[C@@H](C(Cl)(Cl)Cl)O[C@@H]2[C@H]1O	·	·	·	-7	·	·
O=C(Oc1ccc2cc(Br)ccc2c1)N1CCCCCC1	-1	·	-7	·	?	41*
Nc1ccc2nonc2c1[N+](=O)[O-]	2	-1	-12	0	5%	92*
COP(=S)(OC)Oc1cc(Cl)c(Cl)cc1Cl	·	·	·	9	·	·
CCN1CCN(Cc2ccccc2C)CC1	1	-66*	-4	-13	?	2
COc1cc(OC)c(OC)cc1CNCCc1ccc(OC)c(OC)c1	-1	-29	-4	-12	0%	2
Cn1sc(Cl)cc1=O	·	·	·	7	·	·
CCCCCNc1c(C(=O)OCC)c(=O)[nH]c2ccccc12	-8	64	-1	3	?	0
O=Cc1c(C(=O)O)n(Cc2ccc(Cl)cc2)c2ccccc12	-2	0	7	-3	4%	54*
CCC(=NCCCN(CC)CC)c1c(O)n(-c2ccccc2)c(=O)[nH]c1=O	-2	-13	-33*	-5	-1%	1
CCc1ccc(CN2CCN(Cc3ccc(SC)cc3)CC2)cc1	3	?	4	-19	?	9
CN1CCc2cccc(Cl)c2CC1	-7	-78*	-64*	-71	0%	0
Cc1[nH]c2ccccc2c1CCN	·	-3	·	-9	·	·
O=C(c1ccc2c3c(cccc13)CC2)C1CCCN(CC2CC2)C1 (stereo not given)	-4	-81*	-15	-27	?	13
COC(=O)C[C@]1(C(=O)OC)CN(C#N)N(c2ccc(Cl)cc2)C12c1ccccc1-c1ccccc12	-6	-74*	0	-8	?	1
CCn1c(O)c(/C=N/NC(=O)c2ccncc2)c(=O)[nH]c1=S	0	-10	-31*	-2	?	3
Cc1cccc(C)c1OCC(=O)Nc1ccc(Cl)cc1C(=O)c1ccccc1	-1	·	-5	2	·	0
N#Cc1c(/N=C/c2ccc(O)cc2O)sc2c1C1CCN2CC1	-3	-16	-22	-7	2%	34*
SMILES	D1 potentiator	DRD3 antagonist	D1 antag	DRD3 agonist	BCR signal inh	D1 ag
NP(=O)(OCCCc1ccccc1)Oc1ccc(Cl)cc1 (stereo not given)	-1	0	-17	4	?	1
OCCN1C2CCC1CC(O)(c1ccc(F)cc1)C2 (stereo not given)	-11	-68*	4	-22	0%	6
Cc1ccc(S(=O)(=O)Cc2ccc(C(=O)N3CCN(c4cccc(C)c4C)CC3)o2)cc1	-8	4	-5	-5	13µM*	5
CCCCCCCCCCOC(=O)Cn1c(COc2ccc(OC)cc2)[n+](C)c2ccccc21	-4	?	-18	4	?	139*
Oc1cc(Cl)c(Cl)c(Cl)c1Cl	·	5	·	9	·	·
CCOc1ccc(CN(CCc2ccc3c(c2)OCO3)Cc2cccc(Br)c2)cc1	-1	·	-13	-30	·	4
CN(C)c1ccc(C=C(C#N)C#N)cc1	-3	-10	-20	-1	-2%	21
O=C1NC(=O)C(=Cc2ccc(OCC(=O)N3CCOCC3)cc2)C(=O)N1	0	-23	-37*	-22	1%	3
COc1ccccc1CNCCc1ccc(F)cc1	-2	-55*	-3	-17	3%	8
Clc1ccc(OCC#CCN2CCCC2)cc1	1	-55*	18	-31	10%	6
COc1ccccc1CN1CCN(Cc2ccc(Cl)cc2)CC1	-5	-96*	-28	-15	0%	2
CC(CCc1ccccc1)NC(C)C(O)c1ccc(O)cc1 (stereo not given)	-3	-70*	22	0	-4%	6
Nc1c(C(=O)OCc2ccccc2)c2nc3ccccc3nc2n1Cc1cccs1	-4	-13	-30*	16	?	2
CCOC(=O)c1c(/N=C/C2C(=O)NC(=S)NC2=O)sc2c1CCC2	-6	-14	-8	-3	1%	17
CCCN1CCC[C@H](c2cccc(O)c2)C1	-2	16	5	121*	-1%	1
O=C(Cc1c(-c2ccccc2)nc2ccc(Br)cn12)N1CCCC1	·	-9	·	4	·	·
O=C(c1ccc(-c2ccccc2)c(F)c1)C1CCCN(CCO)C1 (stereo not given)	-5	-3	-29	-4	-17%	18
Cn1c(=O)oc(=O)c2ccccc21	·	4	·	31*	·	·
COc1ccc(CN2C(=O)NC(=O)/C(=C/c3ccc(OC)c(OC)c3OC)C2=O)cc1	-2	5	-35*	4	1%	7
Cc1cccc(-n2c(/C=C/c3ccccc3O)nc3ccccc3c2=O)c1	-2	·	-7	3	·	8
COc1ccc(CNCCc2cccc(F)c2)c2ccccc12	4	·	29	·	-14%	37*
CC1CCCN(CCCNC(=O)c2cc3c(Cl)nc4ccccc4c3s2)C1 (stereo not given)	-8	-65*	-6	-13	?	1
CC[C@H]1C2C[C@H]3[C@@H]4N(C)c5ccccc5C45C[C@H](C2[C@H]5O)N3[C@@H]1O (stereo not given in full)	-5	-55*	-28	-9	-10%	-2

Compound activity as filed in PubChem BioAssay.
